The values that follow come from PubChem BioAssay AID449762 (Southern Research Specialized Biocontainment Screening …, 2010).

As usually defined, the inhibition is the change of the read-out against control, counted positive when it falls.

In all, about 330,000 compounds went through this assay and about 1,900 (0.58%) were called active. Roughly 4% stayed inconclusive and do not appear here. A selection follows. Results with a measured potency or affinity are listed apart. Unmarked numbers belong to inactive results. No stated cut-off is given here; in the data, inconclusive means inhibition above about 70% without an active follow-up result; inactive means below that.

The nature of the experiment: M. tuberculosis growth inhibition, HTS (AID 449762).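 Further: bacterial growth assessed after seven days of incubation.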 Particulars: M. tuberculosis H37Rv growth inhibition, 7H9 media; at 25 µM; active compounds read high.
With `Cc1ccc2cc(C(c3nnnn3CC3CCCO3)N3CCc4ccccc4C3)c(=O)[nH]c2c1` (configuration not stated), the inhibition is 11.1%.

As to `Nc1ccc(N=Nc2ccccc2)c2ccccc12`, the inhibition was -11.4%.

Turning to `NS(=O)(=O)c1ccc(N=Nc2ccc(O)c3ncccc23)cc1`, the inhibition is -1.88%.

Consider `CCCC(=O)Nc1nnc(S(=O)(=O)N(CC)c2ccc(OC)cc2)s1`, for which the inhibition was 6.35%.

In the case of `O=c1[nH]c2ccccc2nc1Cc1ccc([N+](=O)[O-])cc1`, the inhibition is 1.98%.

With `Cc1nn(C(C)C(=O)N2CCCC2)c(=O)c2nn(-c3ccccc3)c(C)c12` (configuration not stated), the inhibition was 4.45%.

On to `Cc1cc(-c2ccccc2)cc(C)[n+]1Cc1ccccc1`, for which the inhibition is 4.78%.

Consider `O=C([O-])c1cc(-c2ccccc2)cc(-c2ccccc2)[n+]1Cc1ccccc1`, for which the inhibition is 2.25%.

Regarding `Cn1c(=O)cc(SCC(=O)N2CCOCC2)c2ccc(Cl)cc21`, the inhibition was -11.3%.

Regarding `Cn1c(=O)cc(SCC(=O)N2CCCC2)c2ccc(Cl)cc21`, the inhibition is 3.77%.

As for `Cc1cccc(CCNC(=O)c2cc(S(=O)(=O)N3CCCC3)cn2C)c1`, the inhibition was -6.27%.

With `Cc1ccc(/C=C/C(=O)OCC(=O)NC(=O)NCc2ccccc2)cc1`, the inhibition was -1.66%.

`Cc1ccc(C2C(C#N)=C(N)OC3=C2C(=O)CC(C)(C)C3)s1` (configuration not stated): the inhibition is 4.01%.

With `CC1(C)CC(=O)C2=C(C1)OC(N)=C([N+](=O)[O-])C2c1cccs1` (configuration not stated), the inhibition was 3.64%.

On to `COC(C(=O)Nc1cccc(F)c1)c1ccccc1` (configuration not stated), for which the inhibition was 1.2%.

`CCN1CCN(c2ccc(S(=O)(=O)N3CCCCC3)cc2NC(=O)/C=C/c2ccc([N+](=O)[O-])cc2)CC1`: the inhibition is 67.1%.

Take `COc1ccc(/C=C/C(=O)Nc2cc(S(=O)(=O)N3CCCCC3)ccc2N2CCCCC2)cc1OC`: the inhibition is 6.87%.

As to `CCCCCNC(=O)c1ccc2c(c1)ncn2-c1ccc(OC)cc1`, the inhibition was 13.7%.

Regarding `CCOc1ccc([C@@H]2CC=C(C(=O)O)[C@H](c3ccc(Cl)cc3)N2S(=O)(=O)c2ccc(C)cc2)cc1`, the inhibition is -1.26%.

Turning to `Cn1cc(CCNC(=O)CC2C(=O)NCCN2Cc2cccc(Oc3ccccc3)c2)cn1` (configuration not stated), the inhibition is 2.08%.

Take `CCCCCNC1=CC(=O)CC(c2ccccc2)C1` (configuration not stated): the inhibition is -1.58%.

`CN(C)CCCNC1=CC(=O)CC(c2ccccc2)C1` (configuration not stated): the inhibition is -4.95%.

Take `COc1ncnc2c1cnn2-c1ccccc1`: the inhibition was 7.17%.

With `C=CCOn1c(=O)c(-c2ccc(OCC)cc2)[n+]([O-])c2ccccc21`, the inhibition was 6.39%.

As for `O=C(CCCSc1nc2ccccc2[nH]1)N1CCN(c2ccc([N+](=O)[O-])cc2)CC1`, the inhibition is -13.5%.

Turning to `CC(C)CCNC(=O)C1CCCN(S(=O)(=O)c2ccc(-n3cnnn3)cc2)C1` (configuration not stated), the inhibition was 1.26%.

As to `CCOC(=O)/C=C/C(=O)OCc1csc(CC(=O)Nc2ccccc2C)n1`, the inhibition is -12.3%.

For the compound `C/C=C/C(=O)OCc1csc(CC(=O)Nc2ccccc2C)n1`, the inhibition was -2.53%.

Regarding `Cc1cc(NC(=O)/C(C#N)=C/c2ccc(-c3cccc(C(F)(F)F)c3)o2)n(-c2ccccc2)n1`, the inhibition is 9.74%.

Turning to `COc1ccc2nc(NNC(=O)COc3ccccc3)sc2c1`, the inhibition was 6.88%.

Regarding `O=C(NNc1nc2ccccc2s1)Nc1ccc(F)cc1`, the inhibition was 7.66%.

For `CC(=O)NNc1nc2ccccc2s1`, the inhibition is -19.1%.

For the compound `COc1ccc(OCC(=O)NNc2nc3ccccc3s2)cc1`, the inhibition was 70%.

As for `CCc1[nH]nc(C(=O)N2CCCC(C(=O)c3cccc(OC(C)C)c3)C2)c1C` (configuration not stated), the inhibition was 8.32%.

As to `CCOC(=O)Cn1nc(-c2ccc(C)cc2)ccc1=O`, the inhibition was -1.62%.

Regarding `CCOC(=O)c1ccccc1NC(=O)CSc1cccc[n+]1[O-]`, the inhibition was -5.24%.

Consider `COC(=O)c1ccc(C(=O)OC)c(NC(=O)CSc2ccccn2)c1`, for which the inhibition is 45%.

Consider `Cc1c(Cl)cccc1NC(=O)CCN1CCN(C)CC1`, for which the inhibition was -6.21%.

As to `O=C(NCCc1ccccc1)c1c(O)c2cccc3c2n(c1=O)CC3`, the inhibition was -1.91%.

With `CCCCN(C(=O)NC(=O)Nc1ccc(C)cn1)S(C)(=O)=O`, the inhibition was -2%.

On to `Cc1ccc(NC(=O)CSc2nc3ccccc3c(=O)n2CCCN2CCCCC2)cc1C`, for which the inhibition was 24.1%.

Take `CC1CCN(CCCn2c(SCC(=O)Nc3ccccc3Cl)nc3ccccc3c2=O)CC1`: the inhibition was 6.66%.

For `Cc1ccccc1N(Cc1cc(=O)[nH]c2ccccc12)C(=O)C(C)C`, the inhibition was -1.51%.

As to `C#CCCC/C(=C\C(=O)N(C)[C@H](C(=O)N(C)[C@H](C(=O)N(C)[C@H](C(=O)N(C)[C@H](C(N)=O)C(C)C)C(C)C)C(C)C)C(C)C)OC`, the inhibition was 2.88%.

For `Cc1cccc([C@@H]2[C@@H]3C(=O)N(Cc4ccccc4)C(=O)[C@@H]3[C@]3(Cc4ccccc4)C(=O)N(c4cccc(Cl)c4)C(=O)N23)c1`, the inhibition was 12.6%.

In the case of `Cc1cc(Cn2nc(C(=O)NCc3cccc(Br)c3)cc2-c2ccccc2)on1`, the inhibition was 25.4%.

Regarding `Cc1ccc(N2C(=S)NC3c4cc(Cl)ccc4OC2(C)C3C(=O)N(C)C)cc1` (configuration not stated), the inhibition is 0.53%.

Take `CN(C)C(=O)C1C2NC(=S)N(c3cccc(Cl)c3)C1(C)Oc1ccc(Cl)cc12` (configuration not stated): the inhibition was -0.86%.

Turning to `CSc1cccc(CN2CCN(CCC(C)C)C(CCO)C2)c1` (configuration not stated), the inhibition is -6.35%.

For the compound `COc1ccc(NC(=O)c2cn(CCC#N)nc2-c2ccccc2)cc1`, the inhibition was 1.76%.

On to `Cc1nc(C)c(C(=O)N(c2ccc(F)cc2)C(C(=O)NCC2CCCO2)c2ccccc2)s1` (configuration not stated), for which the inhibition is 6.83%.

Turning to `Cc1onc(C(=O)N2CCN(Cc3ccccc3)CC2)c1[N+](=O)[O-]`, the inhibition was 3.07%.

Regarding `CC(=N\NC(=O)c1ccccc1)/C(=N/O)C(=O)Nc1ccccc1`, the inhibition is 19.5%.

`O=C1C(c2c(O)[nH]c3ccccc23)=Nc2ccccc21`: the inhibition is 26.2%.

Take `O=C1C(C2=C(O)c3ccccc3C2=O)=Nc2ccccc21`: the inhibition is -18.6%.

Take `O=C(CCCn1c(=O)[nH]c2cc(Cl)ccc2c1=O)NCCCN1CCCC1=O`: the inhibition was 1.6%.

`C=CCn1c(SC)nnc1-c1ccc2ncccc2c1`: the inhibition is 0.53%.
